In ChEMBL document CHEMBL3988442, “University of Dundee, Small-Polar-MMV Screening Library” (2021):

Assays:
[1] = target: T1, Aspartate--tRNA(Asp/Asn) ligase (Mycobacterium tuberculosis (strain ATCC 25618 / H37Rv)) (UniProt P9WFW3); assay: Assay for Asp RNA synthetase-1 from Mycobacterium tuberculosis; type: functional; parameters: scale not given: direction of the effect not stated beside the values; settings: 30 µM; note: in the data most compounds retested in dose-response had high values
T1 sequence (whole entry): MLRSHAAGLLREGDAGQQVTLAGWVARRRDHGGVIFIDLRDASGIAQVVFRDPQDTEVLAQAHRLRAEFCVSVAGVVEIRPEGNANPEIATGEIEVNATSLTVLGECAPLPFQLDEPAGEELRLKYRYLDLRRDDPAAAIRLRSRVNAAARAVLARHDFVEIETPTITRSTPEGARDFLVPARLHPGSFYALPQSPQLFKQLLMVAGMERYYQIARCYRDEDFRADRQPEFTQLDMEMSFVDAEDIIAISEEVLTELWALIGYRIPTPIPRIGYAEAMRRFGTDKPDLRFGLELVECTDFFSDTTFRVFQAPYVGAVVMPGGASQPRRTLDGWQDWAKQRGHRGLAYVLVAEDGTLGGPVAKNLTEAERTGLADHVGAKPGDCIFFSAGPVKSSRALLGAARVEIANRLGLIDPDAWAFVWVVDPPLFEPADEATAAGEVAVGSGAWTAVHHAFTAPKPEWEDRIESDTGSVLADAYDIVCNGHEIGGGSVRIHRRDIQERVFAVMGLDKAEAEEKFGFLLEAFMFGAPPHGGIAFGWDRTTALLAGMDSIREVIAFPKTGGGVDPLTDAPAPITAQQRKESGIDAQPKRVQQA

[2] = target: Shiga toxin 2 (Escherichia coli O157:H7) (UniProt P09385+P09386); assay: E. coli 0.157:H7 Shiga Toxin SOP - stx2 screening assay; type: functional; parameters: scale not given: direction of the effect not stated beside the values; settings: 30 µM

Structure (SMILES) | Percent Effect [1] [%] | Percent Effect [2] [%]
CC(C)c1nnc2n1CCN(CC(=O)Nc1nncs1)C2 | -2.1 | 10
COCC(=O)N1CCC2(CCN(Cc3ccccn3)CC2)CC1 | 6.21 | -8.31
Cc1noc(C)c1CCC(=O)N1CCN(CCn2cncn2)CC1 | 6.07 | -7.17
c1ccc(CN2CCN(Cc3cscn3)CC2)cc1 | -2.48 | 3.98
CCc1nnc2n1CCN(C(=O)c1ccc(-c3ccco3)nc1C)C2 | -3.2 | -27.7
Cc1ccc(CN2CCC3(CC2)CC(c2cccnc2)CO3)s1 (configuration not stated) | -2.49 | -7.07
CNS(=O)(=O)c1ccc(CNC(=O)NCC2CCOC2)cc1 (configuration not stated) | -4.9 | 25.4
Cc1nc(C)n(CC2CCCN(CCc3ccncc3)C2)n1 (configuration not stated) | 0.891 | -14.2
O=C1OC2(CCN(C3CCCOC3)CC2)CN1CCc1ccccc1 (configuration not stated) | 1.52 | -27.2
CN1CCN(C(=O)[C@H]2C[C@@H]3CCN(c4ncc(F)cn4)C[C@@H]3O2)CC1 | -1.43 | -18.9
CCN(CC)C(CNC(=O)c1ccc(S(C)(=O)=O)cc1)c1ccco1 (configuration not stated) | -0.521 | -4.44
CCn1cc(C(=O)NC2CCN(S(C)(=O)=O)CC2)c2ccccc21 | -0.607 | -0.257
COC(=O)CCC(=O)N1CCC2(CN(Cc3cccc(F)c3)C2)C1 | 8.76 | 2.07
CCn1cnnc1CNC(=O)NC(C)c1cccs1 (configuration not stated) | 0.243 | -10.2
NC(=O)C1(CCCc2cccnc2)CCCN(c2ncccn2)C1 (configuration not stated) | -0.456 | -4.97
CNC(=O)C1CCN(C(=O)c2ccn(-c3ccc(F)cc3)n2)CC1 | 3.5 | 7.26
CCS(=O)(=O)N(C)C(=O)c1cc(C)n(-c2cccc(OC)c2)c1C | -6.83 | -4.96
CCOc1cccc(C(C)NC(=O)N2CCC(C(N)=O)CC2)c1 (configuration not stated) | -2 | 11.2
Cc1cccc(C(=O)N2C[C@@H]3CCN(c4cccnc4)C[C@@H]3C2)c1 | 3.96 | -5.99
CSCCCNC(=O)Nc1cccc(-c2nccn2C)c1 | -3.93 | -93.1
Cc1ccc(Cl)cc1N1CCC(CNC(=O)CCn2ccnn2)C1 (configuration not stated) | 2.9 | -49.4
O=C1CCCN1Cc1nnc2n1CCN(Cc1ccoc1)CC2 | 1.71 | -17.6
O=C(Cn1nc(-c2ccc(F)cc2)oc1=O)Nc1ccccc1 | -1.5 | -19.2

Structure (SMILES) | Percent Effect [1] [%] | Percent Effect [2] [%]
CCNS(=O)(=O)c1ccc(C)c(C(=O)N(C)Cc2ccco2)c1 | 2.92 | 0.315
c1cc2n(n1)CC(CNCc1ccc(OCC3CC3)nc1)CN2 (configuration not stated) | 0.395 | -66.4
NC(=O)C(CNC(=O)COCC(F)(F)F)Cc1ccc(F)cc1 (configuration not stated) | 0.689 | 4.66
CN(C)C[C@H]1OC[C@@H]2CCN(S(=O)(=O)c3cccs3)C[C@@H]21 | -0.29 | -8.75
Cc1ccc(CN2CC[C@H]3C[C@@H](c4nc(C5CC5)cs4)O[C@@H]3C2)o1 | 11.7 | -16.4
COCC1CN(C(=O)CNC(C)=O)Cc2ncnn2C1 (configuration not stated) | 0.773 | -26.6
Cn1ccc(C(=O)N2CCC(Cc3cnc4[nH]ccc4c3)CC2)n1 | 0.283 | 19.7
CCc1ncnc2c1CCN(C(=O)N1CCCC1)CC2 | 1.98 | -14
COCCN(C)C(=O)Cn1cccc(OC)c1=O | 49.9 | -42.8
c1csc(-c2nc(CN3CCOC(Cn4cncn4)C3)cs2)c1 (configuration not stated) | -6.66 | 31.4
Cc1ccccc1CN1CCCN(C2CCOC2=O)CC1 (configuration not stated) | -0.409 | 15
COc1ccc(COCC(O)CNC(=O)c2cnc(C)cn2)cc1 (configuration not stated) | 0.509 | -32.5
O=C(NCC1CCS(=O)(=O)C1)c1sccc1-c1ccc(F)cc1 (configuration not stated) | -1.09 | -3.87
CCNC(=O)Nc1ccc2c(ccn2CC(=O)N(CC)CC)c1 | -3.17 | 30.4
CC(C)NC(=O)COc1nc(C(C)(C)C)no1 | 0.301 | 2.21
Cc1cc(C)n(C2CN(CC(=O)N3CCOCC3)C2)n1 | -0.655 | 9.68
Cc1cccc(-c2[nH]ncc2CNCC2CCN(CC(C)O)CC2)c1 (configuration not stated) | 4.15 | 20.1
Cc1nc(COc2ccc(CNCC3CN(C)CCO3)cc2)cs1 (configuration not stated) | 5.51 | -13.8
Cc1cc(-c2ccc(C(=O)O)cc2)nc(C2CCCN(C(C)C)C2)n1 (configuration not stated) | -0.0735 | -2.97
CC(=O)N1C[C@@H](c2ccsc2)[C@@H]2CN(Cc3ccccc3)CC[C@@H]21 | 2.13 | -20.6
Cc1cc(C)cc(-c2ccc(CC3(C(=O)O)CCOCC3)cc2)c1 | 4.9 | -4.63
Cc1noc(C)c1C(=O)NCC(C)N(C)C (configuration not stated) | 1.84 | 30.6
CNS(=O)(=O)Cc1ccc(CNC(=O)c2ccc(C)[nH]c2=O)cc1 | -0.577 | -39.3
